# In PubChem BioAssay (NCATS):
# A number with no mark means an inactive call. Inconclusive results are not listed. The source made the active and inactive calls. Calls come from the whole dose curve; as a rule, active = well fitted curve in the direction sought with a large enough effect; inconclusive = small, poorly fitted or top-dose-only effect, or another doubt; inactive = no such curve, though single readings can be large; an effect the other way counts as inactive or inconclusive.
# Tested on: not listed separately
# Test: qHTS to identify inhibitors of the type 1 interferon - major histocompatibility complex class I in skeletal muscle: primary screen against the NCATS Pharmaceutical Collection (AID 1347407);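 note: luminescence of HiBiT knocked into endogenous HLA-B as interferon-induced MHC class I level; % is set by controls: 0 for no effect and ±100 for the full control effect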
# Details: human skeletal muscle cells, IFN-b-induced MHC-I HiBiT luminescence, 24 h; series mostly up to 45.9 µM; activity change, negative = inhibition: at the top concentration
# Procedure, shortened: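 Cells were seeded with 4 ng/ml IFN-beta, incubated 1 h, then dosed with compounds over eight 1:5 steps up to 46 uM final. After 24 h at 37 C, HiBiT lytic reagent was added and luminescence read after 10 min lysis in the dark.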
SMILES,Potency,"activity change, negative = inhibition [%]"
OC[C@@H](O)[C@H](O)[C@H](O)[C@@H](O)CO,inactive,–
C[C@@H](O)[C@H]1C(=O)N2C(C(=O)O)=C(S[C@@H]3CN[C@H](C(=O)N(C)C)C3)[C@H](C)[C@H]12,inactive,–
CN1C[C@H]2c3ccccc3Oc3ccc(Cl)cc3[C@@H]2C1,–,2.54

# Tested on: not listed separately
# Test: qHTS for inhibitors of adenylyl cyclases using a fission yeast platform: a pilot screen against the NCATS LOPAC library (AID 1347410);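 note: plate controls were DMSO vehicle for no effect and DPI positive control for full effect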
# Details: S. pombe CHP2027, fbp1-GFP fluorescence, 18 h, yeast expressing mammalian AC9 and human GNAS; series mostly up to 57.5 µM; activity, positive = inhibition (GFP gain): at the top concentration
# Procedure, shortened: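 Growth medium went into the plates first, then compounds were pinned (final up to 57 µM), then CHP2027 yeast were added. Plates were incubated overnight (18 h) at 30C in the dark, and GFP was measured by laser scanning cytometry.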
SMILES,"activity, positive = inhibition (GFP gain) [%]",outcome
COc1ccc(Cc2nccc3cc(OC)c(OC)cc23)cc1OC,-0.438,–
COc1cccc(-c2cc(=O)c3ccccc3o2)c1N,-0.438,–
NC(N)=Nc1nc(CSCC/C(N)=N/S(N)(=O)=O)cs1,1.33,–
O=c1cc(-c2ccc(O)cc2)oc2cc(O)cc(O)c12,-0.438,–
CC1(C)CCC2=C(O1)c1ccccc1C(=O)C2=O,-0.438,–
CCCCC1C(=O)N(c2ccccc2)N(c2ccccc2)C1=O,-0.438,–
CCN(CC)CCNC(=O)c1ccc(N)cc1,-0.438,–
CC/C(=C(\c1ccccc1)c1ccc(OCCN(C)C)cc1)c1ccccc1,–,inactive
CC(C)(C)c1ccc(C(O)CCCN2CCC(C(O)(c3ccccc3)c3ccccc3)CC2)cc1 (centres undefined),0.865,–
CCCNC(=O)NS(=O)(=O)c1ccc(Cl)cc1,-0.438,–
Clc1ccc(C(c2ccc(Cl)cc2)n2cc[n+](CC(OCc3ccc(Cl)cc3Cl)c3ccc(Cl)cc3Cl)c2)cc1 (centres undefined),2.44,–

# Tested on: not listed separately
# Test: qHTS to identify inhibitors of the type 1 interferon - major histocompatibility complex class I in skeletal muscle: primary screen against the NCATS Mechanism Interrogation Plate v5.0 (MIPE) Libary (AID 1347411); note: nearly all actives have a fitted effect of over 65% in size; note: potency is the fitted concentration of half-maximal effect;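 for activity change, negative = inhibition: plate controls were vehicle for no effect and reference inhibitor for full effect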
# Details: iHSKM cells + IFN-b, HiBiT-tagged MHC-I luminescence, 24 h; series mostly up to 45.8 µM; activity change, negative = inhibition: at the top concentration
# Procedure, shortened: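 Immortalized human myoblasts (C25cl48) with HiBit knocked into endogenous HLA-B*08:01 were stimulated with 4 ng/ml IFN-beta and given compounds in 11-point 1:3 titration from 46 uM. After 24 h at 37 C, lytic HiBiT luminescence was read.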
SMILES,"activity change, negative = inhibition [%]",Potency
O=C1C[C@@H](c2ccc(O)cc2)Oc2cc(O)cc(O)c21,-2.31,–
COc1cccc(-c2cc(=O)c3ccccc3o2)c1N,-22.1,–
Cc1nc(N)sc1-c1ccnc(Nc2ccc(N3CCOCC3)cc2)n1,–,3.7 µM (active)
CN[C@@H](C)C(=O)N[C@H]1CN(C(=O)CC(C)C)CC[C@H]2CC[C@@H](C(=O)NC(c3ccccc3)c3ccccc3)N2C1=O,-13.4,–
C[C@H](NC(=O)c1sccc1OCc1ccc(Cl)cc1)c1ccccc1,-26.4,–
CC1CCC(C(=O)N(c2cc(C#CC(C)(C)C)sc2C(=O)O)C2CCC(O)CC2)CC1 (centres undefined),-24,–
CCCCCCCCCCCC1=C(O)C(=O)C=C(O)C1=O,-11.1,–
O=c1cc(-c2cccc3c2Sc2ccccc2S3)oc(N2CCOCC2)c1,-18.2,–
NS(=O)(=O)c1cccc2c1C(=O)c1cccc(O)c1C2=O,–,0.415 µM (active)
O=C(O)c1cc(O)c2c(c1)C(=O)c1cccc(O)c1C2=O,-7.9,–
CCOC(=O)C1=C(N)Oc2ccc(Br)cc2C1C(C#N)C(=O)OCC (centres undefined),-14.5,–
CC(C)C(C)C=CC(C)C1CCC2C3=CC=C4CC(O)CCC4(C)C3CCC21C (centres undefined),-9.76,–
COc1ccc(C2CC(c3ccccc3)=NN2c2ccc(S(N)(=O)=O)cc2)cc1 (centres undefined),-10.6,–
N#CC1(c2ccc(NC(=O)c3cccnc3NCc3ccncc3)cc2)CCCC1,-5.65,–
O=C(Nc1cccc(Br)c1)c1cccc(S(=O)(=O)N2CCCCCC2)c1,-13.7,–
CC/C(=C(\c1ccccc1)c1ccc(OCCN(C)C)cc1)c1ccccc1,–,30.1 µM (active)
O=C(Nc1ccccc1Br)N[C@@H]1CCN(c2ccc(C(F)(F)F)cn2)C1,-6.54,–
CC1(C)CCC(CN2CCN(c3ccc(C(=O)NS(=O)(=O)c4ccc(NCC5CCOCC5)c([N+](=O)[O-])c4)c(Oc4cnc5[nH]ccc5c4)c3)CC2)=C(c2ccc(Cl)cc2)C1,-11.8,–
COc1cccc([C@@H](C)NCCCc2ccccc2Cl)c1,35.3,–
CC(C)(C(=O)NCC(F)(F)C(F)(F)F)C(=O)N[C@@H]1C(=O)Nc2ccccc2-c2ccccc21,0.863,–
Clc1ccc(C(c2ccc(Cl)cc2)n2cc[n+](CC(OCc3ccc(Cl)cc3Cl)c3ccc(Cl)cc3Cl)c2)cc1 (centres undefined),–,16.5 µM (active)
CC(=O)OC1C(C)OC(Oc2c(-c3ccc(O)cc3)oc3cc(O)cc(O)c3c2=O)C(O)C1OC(C)=O (centres undefined),5.3,–

# Molecular target: Protein phosphatase 1D (Homo sapiens) (UniProt O15297)
# Test: RapidFire Mass Spectrometry qHTS Assay for Modulators of WT P53-Induced Phosphatase 1 (WIP1) (AID 1347424);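 note: amount of dephosphorylated VEPPL-S-QETFS peptide product formed by WIP1; plate controls were DMSO wells for no effect and GSK830371 inhibitor control at 10 µM for full effect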
# Details: WIP1 dephosphorylation of phosphopeptide, RapidFire MS; series mostly up to 63 µM; activity change, negative = inhibition: at the top concentration
# Procedure, shortened: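 WIP1 (10 nM final) was preincubated 1 h at room temperature with compounds in Tris-HCl pH 7.5, 30 mM MgCl2, TCEP, EGTA, BSA; 2 uM VEPPL-pS-QETFS phosphopeptide was added for 5 min, quenched with formic acid, and dephosphorylated product quantified by RapidFire MS.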
# Sequence of Protein phosphatase 1D (Homo sapiens) (O15297 whole entry, looked up): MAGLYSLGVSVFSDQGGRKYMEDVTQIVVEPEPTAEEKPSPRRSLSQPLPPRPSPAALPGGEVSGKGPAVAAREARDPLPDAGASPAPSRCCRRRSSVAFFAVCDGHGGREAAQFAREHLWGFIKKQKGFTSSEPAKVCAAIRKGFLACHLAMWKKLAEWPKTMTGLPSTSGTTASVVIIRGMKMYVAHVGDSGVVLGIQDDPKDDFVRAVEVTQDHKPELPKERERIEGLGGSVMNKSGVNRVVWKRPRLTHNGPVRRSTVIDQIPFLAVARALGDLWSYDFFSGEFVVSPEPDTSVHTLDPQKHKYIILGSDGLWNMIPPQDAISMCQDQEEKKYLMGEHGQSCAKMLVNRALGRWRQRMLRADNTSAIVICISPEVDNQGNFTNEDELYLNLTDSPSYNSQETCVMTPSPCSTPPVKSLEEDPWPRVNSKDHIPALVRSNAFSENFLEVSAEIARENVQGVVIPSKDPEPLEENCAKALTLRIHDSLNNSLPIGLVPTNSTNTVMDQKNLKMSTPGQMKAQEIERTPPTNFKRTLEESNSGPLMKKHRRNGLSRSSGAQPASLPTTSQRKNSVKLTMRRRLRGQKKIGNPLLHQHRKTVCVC
SMILES,"activity change, negative = inhibition [%]",outcome
NC(N)=Nc1nc(CSCC/C(N)=N/S(N)(=O)=O)cs1,-7.4,–
OC[C@@H](O)[C@H](O)[C@H](O)[C@@H](O)CO,–,inactive
CCN(CC)CCNC(=O)c1ccc(N)cc1,5.47,–
CC/C(=C(\c1ccccc1)c1ccc(OCCN(C)C)cc1)c1ccccc1,41,–
C[C@@H](O)[C@H]1C(=O)N2C(C(=O)O)=C(S[C@@H]3CN[C@H](C(=O)N(C)C)C3)[C@H](C)[C@H]12,–,inactive
CC(C)(C)c1ccc(C(O)CCCN2CCC(C(O)(c3ccccc3)c3ccccc3)CC2)cc1 (centres undefined),30.5,–
CCCNC(=O)NS(=O)(=O)c1ccc(Cl)cc1,-18.3,–
CN1C[C@H]2c3ccccc3Oc3ccc(Cl)cc3[C@@H]2C1,2.72,–
